For 9 molecules, growth results are on record in PubChem BioAssay (NCI).

Assay in all cases: NCI-60 one-dose screen, 48 h (100 = growth as untreated, 0 = no growth, -100 = all killed)
What all share (conditions): 10 µM unless noted

In assay [1] the test system is MOLT-4 leukemia.
The test system of assay [2] is SR leukemia.
In assay [3] the test system is OVCAR-8 ovarian.
Assay [4] deals with OVCAR-5 ovarian.
For assay [5], the system named is OVCAR-4 ovarian.
Assay [6] relates to SK-OV-3 ovarian.
The test system of assay [7] is IGROV1 ovarian.
The subject of assay [8] is OVCAR-3 ovarian.
Assay [9] deals with HS 578T breast.
Assay [10] relates to NCI/ADR-RES ovarian.
Assay [11] relates to T-47D breast.
Assay [12] deals with BT-549 breast.
Assay [13] concerns MDA-MB-435 melanoma.
Assay [14] deals with SW-620 colon.
In assay [15] the test system is MCF7 breast.
In assay [16] the test system is HCT-116 colon.
In assay [17] the test system is HCC-2998 colon.
For assay [18], the system named is KM12 colon.
For assay [19], the system named is RPMI-8226 leukemia.

SMILES strings stand for the structures. This is part of a sample that, as a whole, favours compounds with a hit. Of some 83,000 tested, about 20% had one in any assay.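 96-well plates, one dose, 48 hours. Percent growth reported; active if below 10.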 Unmarked numbers belong to inactive results. Active and inactive are the calls of the source.

Regarding `COc1ccc2c(c1)c(-c1nc(-c3c[nH]c4ncccc34)cs1)cn2CCN1CCOCC1`, the growth in assay [1] was 45.7%; in assay [2] it was 45.5%; in assay [3] it was 37.9%; in [4] it was 82.9%; in assay [5] it was 28%; in [6] it was 67.9%. Moreover, the growth in assay [7] is 27.7%; in assay [8], 59%; in [9], 37.5%; in [10] it was 38.7%; in assay [11] it was -1.96% (active); in [12], 50.6%. The growth is 73% in assay [13]; 75.5% in assay [14]; 5.06% (active) in [15]; 52.5% in assay [16]; 74.1% in [17]; 20.2% in assay [18].

As to `Clc1cccc(Cl)c1Cl`, the growth in [1] was 104%; in assay [2], 92.7%; in assay [3], 112%; in assay [4], 97.8%; in [5], 106%; in assay [6] it was 104%. For the same molecule, the growth is 104% in assay [7]; 94.2% in assay [8]; 102% in [9]; 105% in [10]; 85.8% in assay [11]; 102% in assay [12]. Also, the growth in assay [13] was 105%; in assay [14], 105%; in assay [15], 93.5%; in assay [16], 98.9%; in [17], 99.8%; in assay [18], 100%.

For `O=C1C2CC=CCC2C(=O)N1SC(Cl)(Cl)Cl` (stereo unspecified), the growth was 36.3% in [1]; 41.5% in assay [2]; 102% in assay [3]; 111% in [4]; 99.9% in assay [5]; 31.7% in assay [7]. Besides, the growth in [8] is 76.8%; in assay [9], 160%; in [10] it was 104%; in assay [11], 46.3%; in assay [12], 125%; in [13], 126%. In addition, the growth was 8.03% (active) in assay [14]; 83.3% in [15]; 66.5% in assay [16]; 105% in [17]; 103% in [18].

In the case of `CN1C(=O)N[C@H]2[C@@H]3NC(=O)c4ccc(Br)n4[C@@H]3C[C@]21O`, the growth in assay [1] was -9.97% (active); in assay [19], -23.2% (active); in [3], -12.4% (active); in assay [4] it was -2.49% (active); in assay [5], -13.9% (active); in assay [6], -2.3% (active). Besides, the growth in [7] was -13.9% (active); in assay [8], -28.7% (active); in assay [9], -28.5% (active); in [10], 48.6%; in [11] it was -10.6% (active); in assay [12], -47.8% (active). The growth in assay [13] is -30.6% (active); in [14], -4.51% (active); in assay [15], -4.96% (active); in [16] it was -17.1% (active); in assay [17] it was -24.1% (active); in assay [18], -12.8% (active).

With `CC1=C(CNO)C2=C(C)C3(CC3)[C@@](C)(O)C(=O)C2=C1`, the growth is 51% in assay [1]; 99.4% in [19]; 34.5% in assay [3]; 1.01% (active) in assay [4]; -8.4% (active) in assay [5]; 4% (active) in assay [6]. The growth in assay [7] was -8.2% (active); in assay [8], -16.5% (active); in assay [9], 40.2%; in [10] it was 29.7%; in assay [11] it was -3.61% (active); in [12] it was -13% (active). Besides, the growth in assay [13] was 92.1%; in [14] it was 65.7%; in assay [15], 10.6%; in assay [16] it was 2.04% (active); in assay [17] it was -33.4% (active); in [18], 70%.

In the case of `CC1=C(CN)C2=C(C)C3(CC3)[C@@](C)(O)C(=O)C2=C1`, the growth in assay [1] was 96.7%; in assay [19] it was 114%; in assay [3] it was 84.2%; in [4], 97.9%; in assay [5], 93.2%; in assay [6], 102%. For the same molecule, the growth in assay [7] was 94.8%; in assay [8] it was 101%; in [9], 86%; in assay [10] it was 93.8%; in [11], 88.6%; in assay [12], 63.3%. Moreover, the growth is 97.9% in assay [13]; 90.7% in assay [14]; 85.1% in [15]; 90.4% in assay [16]; 92% in assay [17]; 101% in assay [18].

On to `CC[CH2][Sn]([Cl])([Cl])[CH2]CC`, for which the growth in assay [1] is 58.6%; in assay [19], 19%; in assay [3], 89.7%; in assay [4], 94.9%; in assay [5], 95.2%; in [6], 107%. Besides, the growth in assay [7] is 84.6%; in assay [8], 105%; in assay [9] it was 96.8%; in assay [10], 106%; in assay [11] it was -3.16% (active); in [12] it was 60.7%. For the same molecule, the growth in assay [13] is 79.8%; in assay [14], 36.9%; in assay [15], 50.4%; in assay [16] it was 79.9%; in assay [17], 87.7%; in [18], 101%.

Regarding `Fc1ccc(N2COOC3(OOC2)C2CC4CC(C2)CC3C4)cc1`, the growth is 92.8% in [1]; 95.4% in [19]; 86.7% in [3]; 98.6% in [4]; 101% in [5]; 105% in assay [6]. Also, the growth in assay [7] is 16.5%; in assay [8], 97%; in assay [9] it was 109%; in assay [10], 53.2%; in [11], 75.7%; in assay [12] it was 95.4%. Further, the growth in assay [13] is 94.4%; in assay [14] it was 109%; in assay [15], 76.1%; in [16] it was 90.9%; in [17], 106%; in assay [18], 82.7%.

For `Cn1cccc1C1CC(=O)N(CCC[Se]C#N)C1=O` (stereo unspecified), the growth in [1] is 3.58% (active); in [19] it was 64.4%; in assay [3] it was -51.5% (active); in assay [4], 20.4%; in assay [5], 31.2%; in assay [6], -15.7% (active). In addition, the growth was -44.1% (active) in [7]; -45.5% (active) in assay [8]; -8.66% (active) in [9]; -0.356% (active) in assay [10]; 71.7% in [11]; -93.5% (active) in assay [12]. For the same molecule, the growth is -6.27% (active) in [13]; 56.7% in [14]; 9.04% (active) in assay [15]; 2.78% (active) in assay [16]; 83.1% in [17]; 12.3% in assay [18].
